# Shown are actives, neighbours in structure and some others; about 15% of the full set was active somewhere.
# DT40 TDP1 CPT = DT40-hTDP1 cell growth loss with CPT; hit rate 12% among 420,000; Potency, µM (top dose mostly 46.2 µM), most hits filed as inhibitors; chicken DT40 Tdp1-/-;hTDP1 cells + 20 nM CPT, ATP luminescence, 48 h; note: nearly all actives have a fitted effect of over 55% in size
#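 Chicken DT40 Tdp1-/- cells complemented with human TDP1, 400 cells/well, exposed to compounds plus 20 nM camptothecin for at least 48 h at 37 C; viability read as ATP content by CellTiter-Glo luminescence.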
# ALOX12 inh = ALOX12 (human) lipoxygenase inhibition; AID 1671190; P18054; purified 12hLO, xylenol orange hydroperoxide absorbance; hit rate 1.1% among 580,000; Potency, µM (series often up to 108 µM), most hits filed as inhibitors
#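 Hydroperoxide product was detected by ferrous iron/xylenol orange as the 573 to 405 nm absorbance ratio. Arachidonic acid at 40 uM (final) was turned over for 30 min at room temperature by 150 nM human 12hLO, pH 7.0 Hepes buffer, after 15 min compound preincubation.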
# ELG1 DNA repair = ELG1-dependent DNA repair inhibition; HEK293T ELG1-luciferase reporter, luminescence, 16 h; DNA damage induced by 5-fluorouridine; Potency, µM (highest dose often 46.1 µM), usual class: inhibitors; hit rate 2.3% among 330,000; AID 504467; note: nearly all actives have a fitted effect of over 55% in size
#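 Cells (2,000 per well) received 5-fluorouridine plus test compound or DMSO and were incubated 16 hr at 37 °C, 5% CO2. Luciferase activity was read by luminescence 30 min after ONE-Glo addition; signal suppression marked inhibition of damage-induced ELG1 function.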
# VP16 counter = Gal4-VP16 reporter inhibition counter-screen; hit rate 3.5% among 310,000; Drosophila S2 Gal4-VP16 UAS-luciferase, luminescence, 20 h; Potency, µM (highest dose often 53.6 µM), usual class: inhibitors; AID 2546;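 note: Gal4-VP16 expression switched on by copper sulfate through the metallothionein promoter; nearly all actives have a fitted effect of over 50% in size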
# RORgamma inh = blocks mouse ROR gamma transcriptional activity | P51450 | Drosophila S2 Gal4-RORgamma UAS-luciferase reporter, 20 h | Potency, µM (highest dose often 53.6 µM), actives largely listed as inhibitors | hit rate 5.4% among 310,000 | AID 2551; note: nearly all actives have a fitted effect of over 60% in size
# Target sequence (P51450 whole entry, looked up, the tested form may be a part): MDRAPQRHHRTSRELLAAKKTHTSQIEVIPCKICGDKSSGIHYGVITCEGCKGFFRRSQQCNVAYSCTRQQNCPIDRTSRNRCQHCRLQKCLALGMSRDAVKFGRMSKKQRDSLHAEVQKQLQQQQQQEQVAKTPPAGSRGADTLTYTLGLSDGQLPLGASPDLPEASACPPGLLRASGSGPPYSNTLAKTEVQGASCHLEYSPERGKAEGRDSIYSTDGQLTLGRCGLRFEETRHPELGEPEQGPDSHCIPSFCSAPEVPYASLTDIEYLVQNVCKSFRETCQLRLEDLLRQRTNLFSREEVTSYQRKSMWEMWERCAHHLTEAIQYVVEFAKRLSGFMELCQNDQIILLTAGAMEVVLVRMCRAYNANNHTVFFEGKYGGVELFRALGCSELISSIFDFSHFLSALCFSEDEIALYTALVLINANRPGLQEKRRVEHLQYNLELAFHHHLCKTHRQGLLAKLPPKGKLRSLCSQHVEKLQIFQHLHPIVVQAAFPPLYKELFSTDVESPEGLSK
#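 ROR gamma transcriptional activity was tracked as Gal4-UAS luciferase output in stably transfected Drosophila Schneider cells, with compound added 1 hr before 700 uM copper sulfate induction and a 20 hr ambient-temperature incubation.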
# DT40 TDP1 no CPT = qHTS for Inhibitors of human tyrosyl-DNA phosphodiesterase 1 (TDP1): qHTS in cells in absence of CPT; AID 686978, 2013; hit rate 15% among 420,000; DT40 Tdp1-/- hTDP1 cells, no CPT, ATP luminescence, 48 h; Potency, µM (doses to about 46.2 µM), hits mostly inhibitors; note: nearly all actives have a fitted effect of over 55% in size
#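 DT40 Tdp1-/-;hTDP1 cells, no CPT (DMSO vehicle only), 400 cells/well; compounds pin-transferred; ≥48 hr, 37 °C; CellTiter-Glo 30 min RT dark, luminescence read.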
# A number is an active result; - = inactive; ? = inconclusive; . = not tested or not shown; ! = repeats disagree; [ ] = another dose, or the depositor's remark. Calls come from the whole dose curve; as a rule, active = well fitted curve in the direction sought with a large enough effect; inconclusive = small, poorly fitted or top-dose-only effect, or another doubt; inactive = no such curve, though single readings can be large; an effect the other way counts as inactive or inconclusive.
SMILES,DT40 TDP1 CPT,ALOX12 inh,ELG1 DNA repair,VP16 counter,RORgamma inh,DT40 TDP1 no CPT
CCCCOCCCNC(=O)C[C@@H]1C[C@@]2(C(=O)OCC)CCC=C2N(Cc2ccc(Cl)cc2Cl)C1=O,21µM,-,.,.,.,15µM
COc1ccccc1C(=O)NCc1nnc2c(-c3nc(C(C)C)no3)cccn12,.,-,.,.,.,.
CN(C)CC(=O)N1Cc2ccccc2CC2(CCCN(CCc3ccccc3)C2)C1 (stereo not drawn),.,-[6.33 µM],.,.,.,.
O=C(N/N=C\c1ccc(Sc2ccccn2)o1)c1cccc(F)c1,-,-,-,-,10µM,-
Fc1cc(F)cc(Cc2nc3nccc(-c4ccco4)n3n2)c1,.,-,.,.,.,.
CC(C)(C)c1cc(=O)n(-c2ccccc2)[nH]1,25.9µM,-,?,-,-,?
COc1ccc(/C(N)=N/OC(=O)c2cccs2)cc1OC,12µM,-,-,-,-,?
COc1ccc2[nH]cc(CCNc3ccnc(-c4cccnc4)n3)c2c1,21µM,-,.,-,-,?
S=c1nn[nH]n1C12CC3CC(CC(C3)C1)C2,-,.,-,7.1µM,2.5µM,-
Cc1cn2nc(C(=O)NC3CCc4ccccc43)cc2c(N2CCCC2)n1 (stereo not drawn),.,-,.,.,.,.
O=C(/C=C/c1ccco1)NC(=S)Nc1cccc(C(=O)O)c1,-,?,?,-,-,-
Clc1ccc(-c2nc3c4ccccc4ccn3c2Cc2cccc(Cl)c2)cc1,?,-,.,.,.,7.31µM
COc1ccc(OC)c(-c2csc(NC(=O)Cc3ccccc3)n2)c1,?,-,-,-,-,?
CCNC(=O)NC(=O)C(C)OC(=O)Cc1c[nH]c2ccccc12 (stereo not drawn),.,-,.,.,.,.
COc1cccc(NC(=O)CSC2=Nc3ccccc3N=C(c3ccc(F)cc3)C2)c1,18µM,-,.,.,.,?
O=C(NCCCN1CCc2ccccc2C1)C1CCCCC(=O)N1Cc1ccccc1 (stereo not drawn),.,-,.,.,.,.
COCc1noc([C@@H]2CN(S(=O)(=O)Cc3cccc(F)c3)C[C@H]2C(N)=O)n1,.,-,.,.,.,.
CCc1nc2c(NC(=O)NCc3ccc(OC)cc3)cccn2n1,.,-,.,.,.,.
CCCSc1nnc(-c2cnn(-c3ccccc3)c2-n2cccc2)n1C,18µM,?,-,?,-,15µM
O=C(Nc1cccc(S(=O)(=O)NC2=NCCCCC2)c1)c1cc(-c2ccco2)nc2ccccc12,?,?,-,-,-,9.2µM
O=c1oc2ccc(Cl)cc2cc1-c1csc(Nc2ccc(F)cc2F)n1,.,-,.,.,.,.
Cc1ccc(C(c2nnnn2C(C)(C)C)N(Cc2ccco2)Cc2cccs2)cc1 (stereo not drawn),?,-,-,7.08µM,10µM,?
COc1ccccc1OCC(=O)O,-,-,-,-,-,-
CCO[C@@H]1OC(C(=O)NCc2nc3ccccc3[nH]2)=C[C@H](c2cn(C(C)=O)c3ccccc23)[C@H]1CCCO,?,-,?,-,-,16.4µM
Fc1ccc(-c2nc3ccc(Br)cn3c2Cc2cccc(F)c2)cc1,-,?,.,.,.,?
SMILES,DT40 TDP1 CPT,ALOX12 inh,ELG1 DNA repair,VP16 counter,RORgamma inh,DT40 TDP1 no CPT
CN(C)C(=O)CCc1ccc2c3c([nH]c2c1)[C@]1(C)[C@@H](C(=O)N2CCOCC2)C[C@H](CC(=O)NCCC2=CCCCC2)C(=O)N1CC3,-,-,-,.,.,-
COCc1cccc(-c2csc(C(C)(NC(C)=O)c3ccccc3)n2)c1 (stereo not drawn),23µM,-,.,.,.,18µM
CCCc1nn2c(=O)cc(COC(=O)c3cccc(NC(=O)COc4ccccc4C)c3)nc2s1,?,-,.,.,.,18.4µM
Cc1ccc(S(=O)(=O)N2CCCC(C(=O)N3CCN(c4ccccc4)CC3)C2)cc1 (stereo not drawn),18µM,?,21µM,.,.,18µM
Cn1cccc1-c1cc(C(=O)N/N=C/c2cc(Br)ccc2O)[nH]n1,5.8µM,?,?,10µM,7.1µM,4.1µM
CC(C)c1ccccc1NC(=O)/C=C/c1cccs1,.,-,.,.,.,.
COc1cccc(CNC(=O)CCCn2nc(C)c3sc4ccccc4c3c2=O)c1,16µM,-,.,.,.,?
CC(C)CNC(=O)C1CCc2sc(C(=O)N3CCCCC3)cc2C1 (stereo not drawn),.,-,.,.,.,.
NNC(=O)c1[nH]c2ccccc2c1-c1ccccc1,?,-,?,-,-,15µM
N#Cc1cc([N+](=O)[O-])ccc1NC(=O)COC(=O)CC12CC3CC(CC(Br)(C3)C1)C2,.,-,.,.,.,.
CCn1nnc(NC(=O)c2cccnc2)n1,-,-,-,-,-,-
CCOc1cc(-c2nnc(SCC(=O)NCc3ccccc3)nc2-c2ccc(OC)c(OCC)c2)ccc1OC,5.8µM,-,.,.,.,3.26µM
O=C(CN1C(=O)NC2(CCCC2)C1=O)Nc1nc(-c2ccc(F)cc2)cs1,-,-,?,-,?,-
CC(Cl)C(=O)Nc1ccccc1C(N)=O (stereo not drawn),.,-,.,.,.,.
CN(C(=O)CSc1nc(-c2ccccc2)no1)C1CCCCC1,.,-,.,.,.,.
Nc1nc2ccc([N+](=O)[O-])cc2[nH]1,-,-,-,-,-,-
Cc1ccc(-c2nc(CS(=O)CC(=O)NCc3ccc4c(c3)OCO4)c(C)o2)cc1 (stereo not drawn),?,.,-,-,?,16.4µM
COC(=O)c1cc(=O)n(Cc2ccco2)c(=Nc2ccc(F)cc2)s1,21µM,.,?,?,?,?
CN(CC(=O)Nc1ccccc1C(F)(F)F)C(=O)Cc1ccc2c(c1)CCCC2,.,-,.,.,.,.
COc1ccc(C(=O)Nc2ccccc2N2CCOCC2)cc1Br,?,-,-,-,18µM,?
Cc1ccc2c(CN3CCN(CCc4ccncc4)CC3)cc(=O)oc2c1,.,-,.,.,.,.
Cc1ccc(S(=O)(=O)N2C[C@@H]3[C@H]4CC[C@H](C4)[C@@H]3[C@@H](C)[C@@H]2c2cn(Cc3ccccc3)c3ncccc23)cc1,23µM,-,?,.,.,21µM
Cc1[nH]c2ccccc2c1C1=NNC(=Nc2ccc(F)cc2)SC1,?,?,?,-,-,?
COc1cccc(C2C(C(C)=O)=C(O)C(=O)N2CCc2c[nH]c3ccccc23)c1 (stereo not drawn),-,5µM,-,-,112µM,-
COc1ccc(C(=O)Oc2cc(C)c(Cl)cc2C(C)C)cc1,.,-,.,.,.,.
O=C1c2ccccc2C(=O)c2c(NCc3cccnc3)cccc21,?,-,-,3.2µM,-,?

# From PubChem
